# Most compounds without a hit are left out; they make up all but 19% or so of the library.
# DT40 TDP1 no CPT = qHTS for Inhibitors of human tyrosyl-DNA phosphodiesterase 1 (TDP1): qHTS in cells in absence of CPT; DT40 Tdp1-/- hTDP1 cells, no CPT, ATP luminescence, 48 h; Potency, µM (titrated, usually from 46.2 µM), inactives show top-dose activity change, negative = growth inhibition, most hits filed as inhibitors; hit rate 15% among 420,000; AID 686978, 2013; further: potency means the concentration at half of the fitted maximal effect; nearly all actives have a fitted effect of over 55% in size
#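 Camptothecin absent (DMSO only). Human TDP1-complemented DT40 knockout cells, 400 cells/well, 37 °C for minimum 48 hr; ATP measured via CellTiter-Glo, 30 min dark incubation, luminescence.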
# TDP1 cell CPT = growth inhibition of DT40 Tdp1-/-;hTDP1 cells with camptothecin (screen for TDP1 inhibitors); chicken DT40 Tdp1-/-;hTDP1 cells + 20 nM CPT, ATP luminescence, 48 h; Potency, µM (titrated, usually from 46.2 µM), for the others: top-dose activity change, negative = growth inhibition, hits mostly inhibitors; hit rate 12% among 420,000; further: potency means the concentration at half of the fitted maximal effect; nearly all actives have a fitted effect of over 55% in size
#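 Cell growth measured by CellTiter-Glo luminescence after a minimum 48 h, 37 C compound exposure with 20 nM CPT in Tdp1-knockout DT40 cells stably expressing hTDP1, seeded 400/well; qHTS titration format.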
# HT1080-NT tox = kills 2HG-producing HT-1080-NT fibrosarcoma cells; hit rate 1.6% among 360,000; HT-1080-NT fibrosarcoma viability, CellTiter-Glo ATP luminescence, 48 h; Potency, µM (series often up to 46.1 µM), for the others: at the highest dose activity, negative = less viability, usual class: cytotoxic;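 further: NT is the 2HG producing partner of a matched IDH1 knockdown line; potency means the concentration at half of the fitted maximal effect; 0% = DMSO-treated cells and -100% = media-only wells without cells; nearly all actives have a fitted effect of over 55% in size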
#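 HT-1080-NT fibrosarcoma cells (2HG-overproducing), 750 cells/well in RPMI with 5% FBS, dosed after 2 h and incubated 48 h at 37C. CellTiter-Glo luminescence normalized to DMSO and no-cell wells; concentration-response curves fitted and classed.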
# IL1B secr inh = blocks inflammasome-driven IL-1 beta release; THP-1 LPS/ATP IL-1B secretion, AlphaLISA, 16 h; hits give low values; activity change, % at 57.5 µM; hit rate 4.7% among 360,000; AID 743279; in the data active means activity change below about -50%; inconclusive means mostly about -30% to -49%
#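 THP-1 cells pretreated 1 hr with compounds (up to 57.5 uM final), then stimulated with LPS (250 ng/mL final) plus ATP (1.25 mM final); secreted IL-1B measured by AlphaLISA after 16 hr, decreased signal indicating inhibition.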
# HT1080 IDH1KD tx = HT-1080 IDH1 knockdown cell toxicity (counter line); Potency, µM (titrated, usually from 46.1 µM), for inactives: top-dose activity, negative = toxicity, usual class: cytotoxic; hit rate 2% among 360,000; HT-1080 IDH1 knockdown viability, ATP luminescence, 48 h; AID 686971;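 further: potency means the concentration at half of the fitted maximal effect; 0% = DMSO wells and -100% = cell-free medium wells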
#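 Assay cells: HT-1080 with IDH1 knockdown, 750 per well, RPMI/5% FBS. Exposure: 48 h at 37 °C following 2 h pre-incubation. Read: CellTiter-Glo luminescence; fitted concentration-response, curve class assigned.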
# The depositor's hits bear a star; ? = inconclusive; · = no result shown; ! = a repeat was not active. Unless noted, the call rests on the fitted dose curve; in most records, active means well fitted curve in the direction sought with a large enough effect; inconclusive means small, poorly fitted or top-dose-only effect, or another doubt; inactive means no such curve, though single readings can be large; an effect the other way counts as inactive or inconclusive. Unless noted, on the % scale 0 is the no-effect control and ±100 the full control effect.
SMILES,DT40 TDP1 no CPT,TDP1 cell CPT,HT1080-NT tox,IL1B secr inh,HT1080 IDH1KD tx
COc1cc(OC)cc(C(=O)NC(=S)NNC(=O)[C@H]2C[C@@H]2c2ccccc2)c1,18.4µM*,?,-2.2%,43.2,-9.5%
Cc1ccc([N+](=O)[O-])cc1S(=O)(=O)N(C(=O)c1ccncc1)c1ccc2oc3c(c2c1)CCCC3,-10.6%,-14.8%,-3.9%,-0.5,?
CCN(C(=O)c1cc2c(=O)n(CC)c3ccccc3c2s1)c1cccc(C(F)(F)F)c1,9.2µM*,9.2µM*,·,·,·
CC(C)(C)c1ccc(C(=O)NCC(=O)OCC(=O)c2ccc3c(c2)-c2ccccc2C3)cc1,-27.8%,8.5%,9.0%,-10.3,14.5%
CC(OC(=O)CNC(=O)C1CCCCC1)C(=O)NCc1ccccc1 (stereo not drawn),-20.5%,-5.7%,10.2%,18.3,4.5%
O=C(COCc1cc(-c2cccs2)on1)NCc1ccccc1Cl,-26.0%,-19.1%,·,·,·
CC(=O)[C@H]1CC[C@@H](c2ccccc2)N(S(=O)(=O)c2ccc(C)cc2)C1,?,?,5.4%,7.1,-1.9%
COc1ccc(CNC(=O)CN2C(=O)COc3ccccc32)c(OC)c1,-23.5%,-3.5%,·,·,·
CC(C)CN(C(=O)Cn1nnc(-c2ccc(Cl)cc2)n1)C1CCS(=O)(=O)C1 (stereo not drawn),-11.8%,-0.1%,0.7%,3.5,-5.6%
COCCn1c(=O)c(-c2cc(F)cc(F)c2)nc2cnc(Oc3ccccc3)nc21,?,-12.3%,·,·,·
O=C(c1ccc([N+](=O)[O-])o1)N1CCOCC1,?,-6.1%,23.0%,0.0,12.9%
Cc1ccc(S(=O)(=O)NN2C(=O)c3ccccc3NC2c2ccccn2)cc1 (stereo not drawn),-11.5%,3.0%,2.3%,-111.5*,1.6%
CS(=O)(=O)c1nc(-c2ccc(Br)cc2)cc(-c2ccccc2)c1C#N,2.59µM*,4.11µM*,?,-58.9*,?
COC(=O)C(C)NC(=O)N1CCN(c2nnc(C)c3c(C)n(-c4ccc(Cl)cc4)nc23)CC1 (stereo not drawn),23.1µM*,?,·,·,·
O=C(N/N=C/c1cc([N+](=O)[O-])ccc1O)C(O)(c1ccccc1)c1ccccc1,16.4µM*,?,-15.9%,182.5,?
COC(=O)CN1C(=O)CSc2ccc(S(=O)(=O)Nc3cccc(C)c3)cc21,23.1µM*,?,·,·,·
COC(C[C@@H]1O[C@H]1[C@H](O)COCc1ccccc1)OC,0.2%,-6.1%,17.0%,14.2,0.3%
CCOc1cc(C2NC(=O)c3c(sc4c3CCN(C)C4)N2)ccc1OC(=O)c1ccccc1Cl (stereo not drawn),1.6%,5.3%,·,·,·
O=C(Cn1ccc2ccccc2c1=O)NCCC(=O)N1CCN(c2cccc(C(F)(F)F)c2)CC1,16.4µM*,20.6µM*,3.1%,-17.5,-6.8%
CCOc1ccc(CC(=O)NCC(=O)NCc2cc(=O)n(C)c(=O)n2C)cc1,0.5%,6.1%,14.9%,3.4,2.3%
CCN(CC)CCNC(=O)c1ccc(NC(=O)c2ccc(Cl)c(S(=O)(=O)N3CCCCCC3)c2)cc1,?,?,?,-103.7*,20.6µM*
COc1cc(OC)cc(C2=Cc3ccccc3C(CC(C)=O)N2c2ccc(-c3cccs3)cc2)c1 (stereo not drawn),20.6µM*,?,0.0%,17.7,2.5%
COc1ccc(-c2nc(CSCC(=O)NCCC3=CCCCC3)c(C)o2)cc1OC,?,?,-20.7%,-28.7,-9.0%
Cc1cnc(=O)[nH]c1SCc1cccc(C(F)(F)F)c1,-10.7%,2.4%,-5.5%,7.9,0.0%
CCOC(=O)C1=C(C)C(c2cccc(Oc3ccccc3)c2)NC(=S)N1 (stereo not drawn),?,?,?,-73.8*,?
SMILES,DT40 TDP1 no CPT,TDP1 cell CPT,HT1080-NT tox,IL1B secr inh,HT1080 IDH1KD tx
CCCn1cc(S(=O)(=O)c2ccc(CC)cc2)c(=O)c2cc(F)c(N3CCN(C)CC3)cc21,25.9µM*,16.4µM*,·,·,·
CC(=O)Nc1ccc(NC(=O)CSc2nnc3ccc(-c4ccc(F)cc4)nn23)cc1,13.0%,-18.5%,2.4%,5.6,1.1%
O=C(Nc1ccccc1N1CCOCC1)c1ccc([N+](=O)[O-])o1,14.6µM*,11.6µM*,-3.3%,-1.3,0.8%
Cc1ccn2c(-c3csc(NCc4ccco4)n3)c(C)nc2c1,18.4µM*,14.6µM*,-21.9%,-19.8,-26.2%
COCCN(Cc1cc2cc(C)ccc2n2nnnc12)C(=S)Nc1ccc(C)cc1,23.1µM*,18.4µM*,-5.9%,-7.5,-8.6%
COC(=O)c1ccccc1NC(=O)c1nc(S(=O)(=O)Cc2cccc(C)c2)ncc1Cl,2.59µM*,2.91µM*,·,·,·
Cc1ccc(NC(=O)CC(c2ccc(F)cc2)N2Cc3ccccc3C2=O)cc1C (stereo not drawn),-23.8%,-14.6%,·,·,·
COc1ccc(NC(=O)c2ccccc2NC(=O)c2ccco2)cc1,?,?,-7.1%,6.5,-17.1%
COc1ccccc1CNC(=O)CS(=O)Cc1nc(-c2ccc(OC)c(OC)c2)oc1C (stereo not drawn),?,?,-2.2%,-4.3,-1.2%
COc1ccc(OC)c(CCNC(=O)CC2(CC3=NS(=O)(=O)c4ccccc4N3)CCCC2)c1,?,11.6µM*,-11.8%,-13.3,-13.4%
COc1ccc(CCNC(=O)c2cccc(S(=O)(=O)N3CCCCC3)c2)cc1,?,?,-6.2%,24.1,-7.9%
CC1=C(C(=O)OC(C)C)C(c2cncc(-c3ccc(F)cc3)c2)C(C#N)=C(N)O1 (stereo not drawn),?,?,-0.9%,0.0,11.2%
Cc1cccn2c(=O)c3cc(C#N)c(=NC(=O)c4ccncc4)n(CCCOC(C)C)c3nc12,16.4µM*,18.4µM*,-11.8%,-18.7,-2.7%
Cc1cccc(C(=O)NNC(=O)c2c(-c3ccccc3Cl)noc2C)c1O,29.1µM*,?,-15.5%,-4.0,-8.2%
COc1cccc(CNC(=O)c2cc(C3CC3)nc3c2cnn3C(C)C)c1,?,?,-0.8%,-52.9*,-3.2%
Cc1ccc(-c2c(CN3CCN(c4cc(C)ccc4C)CC3)csc2C)cc1,16.4µM*,?,·,·,·
COc1ccc(/C=C(\C#N)c2cc(OC)c(OC)cc2[N+](=O)[O-])cc1,-23.2%,-23.1%,19.4%,23.0,18.0%
COc1ccc(C(CC(=O)Nc2ccc(C(C)=O)cc2)N2Cc3ccccc3C2=O)cc1 (stereo not drawn),-4.2%,-9.2%,·,·,·
COc1ccc(NC(=O)C2CCC(N3C(=O)C4CCCCC4C3=O)CC2)cc1 (stereo not drawn),-27.8%,10.2%,-1.1%,12.7,-10.2%
CCOC(=O)c1ccc(NC(=S)NCc2ccccc2)cc1,?,-21.1%,-1.4%,-8.3,-1.1%
CCCCOc1ccc(C(=O)N/C(=C\c2ccc(Br)cc2)C(=O)NC2CCCCC2)cc1,?,5.17µM*,·,·,·
CCCNC(=O)COC(=O)/C(C#N)=C/c1cc(C)n(CCC)c1C,-20.2%,-7.9%,24.0%,-6.8,18.2%
Cc1ccc(S(=O)(=O)N2CCC[C@H]2C(=O)OCc2cc(=O)oc3cc(C)ccc23)cc1,?,?,-0.1%,9.0,11.7%

# Assay outcomes: PubChem, National Center for Advancing Translational Sciences (NCATS)
